# Inconclusive results are not listed. A call without a number means that no potency is given here. Active and inactive are the calls of the source. Calls follow the shape of the dose curve; as a rule, active = well fitted inhibition curve with a large enough effect; inconclusive = small, poorly fitted or top-dose-only effect; inactive = flat fitted curve, though single readings scatter.
# Target: Calcium and integrin-binding protein 1 (Homo sapiens) (UniProt Q99828)
# Test: Primary qHTS for Identification of Calcium Integrin Binding Protein 1 (CIB1) Competitor (AID 1508620)
# In short: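 Fluorescence polarization competition: GST-tagged CIB1 (1 uM final) preincubated with compound 15 min at room temperature, then FITC-labelled alphaIIb peptide (100 nM final) added. After 15 min at room temperature, polarization read at Ex 480/Em 540.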
# Potency is read from the fitted curve at half-maximal effect.
# Calcium and integrin-binding protein 1 (Homo sapiens), sequence (Q99828 whole entry, looked up): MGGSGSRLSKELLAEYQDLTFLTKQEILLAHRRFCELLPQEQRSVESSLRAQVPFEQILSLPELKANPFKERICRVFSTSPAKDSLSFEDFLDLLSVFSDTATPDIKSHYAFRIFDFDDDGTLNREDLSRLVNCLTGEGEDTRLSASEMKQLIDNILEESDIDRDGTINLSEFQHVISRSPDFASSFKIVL
row,SMILES,Potency
1,COc1ccccc1NC(=O)C1=C(C)NC(Nc2nc3ccccc3o2)=NC1c1ccccc1Br (stereo unspecified),inactive
2,N#Cc1ccc(-c2ccc(CNc3ccc(N4CCC(C(F)(F)F)CC4)cc3)o2)cc1,inactive
3,FC(F)(F)c1cccc(N2CCN(C(=S)Nc3ncnc4ccccc34)CC2)c1,inactive
4,Cn1nnnc1Sc1ncnc2scc(-c3ccccc3[N+](=O)[O-])c12,inactive
5,Cc1cnc(-c2ccccc2C(C)C)nc1NCc1cccs1,inactive
6,FC(F)Oc1ccc(C2=Nn3c(nnc3-c3ccccc3C(F)(F)F)SC2)cc1OCC1CC1,inactive
7,Cc1ccc2c(c1)/C(=C\c1cc(Cl)c(O)c(Cl)c1)C(=O)N2,inactive
8,CCOC(=O)C1CCN(C(=O)C2(NC(=O)Nc3ccc(F)cc3F)CCCCC2)CC1,inactive
9,Cc1ccc(OCCn2c(CCNC(=O)c3cccc(C(F)(F)F)c3)nc3ccccc32)cc1,inactive
10,O=C(CN1C(=O)N/C(=C\c2cccn2-c2cccc(C(=O)O)c2)C1=O)Nc1cccc(Cl)c1,inactive
11,Cc1cc2c(s1)c1cnn(Cc3ccc(Br)cc3)c(=O)c1n2C,inactive
12,O=C(CNC(=O)c1ccc(C(F)(F)F)cc1)OC(C(=O)Nc1cc(C(F)(F)F)ccc1Cl)c1ccccc1 (stereo unspecified),inactive
13,Cc1ccc(NS(=O)(=O)c2cccc(F)c2)cc1C,inactive
14,COc1cc(F)c(S(=O)(=O)N2CCCN(S(=O)(=O)c3cccc(N)c3)CC2)c(F)c1,inactive
15,COc1ccc(C2=Nn3c(nnc3-c3ccccc3C(F)(F)F)SC2)cc1OC1CCOC1 (stereo unspecified),inactive
16,COc1cc2ncnc(N(C)Cc3cccs3)c2cc1-c1ccc2c(c1)OCO2,inactive
17,O=C1CCc2cc(S(=O)(=O)Nc3cccc(F)c3)ccc2N1,inactive
18,CCOC(=O)c1nn(-c2ccccc2)c(=O)c2c(N)scc12,inactive
19,Cc1sc(NC(=O)Cc2ccc3c(c2)OCO3)nc1-c1ccc2c(c1)CCN2C(=O)C1CCCCC1,inactive
20,COc1ccc(C2=Nn3c(nnc3-c3ccccc3OC)SC2)cc1OCC1CC1,inactive
21,O=C(Nc1nc2cc(C(F)(F)F)ccc2s1)c1ccc(-c2cccc([N+](=O)[O-])c2)o1,inactive

row,SMILES,Potency
1,O=C(O)c1ccc(O)c2ncc(-c3ccc(N4CCOCC4)cc3)cc12,inactive
2,O=C(Nc1cncc(O)c1)c1cccs1,inactive
3,Cn1c2cc(Br)sc2c2cnn(Cc3ccccc3F)c(=O)c21,inactive
4,Cc1cn([C@H]2C[C@H](N[S+](=O)([O-])Cc3ccc([N+](=O)[O-])cc3)[C@@H](CO)O2)c(=O)[nH]c1=O,inactive
5,CCOC(=O)C1CCN(C(=O)C(C)(C)NC(=O)Nc2ccc(Cl)cc2Cl)CC1,inactive
6,COc1cccc(C2c3c(ncn(-c4ccccc4)c3=N)Oc3ccc4ccccc4c32)c1 (stereo unspecified),inactive
7,Cc1cc(C)nc(NC(=S)N2CCN(c3ccc4nccn4c3)CC2)c1,inactive
8,CCC(=O)NC(C)c1cc(Cl)c2ccccc2c1O (stereo unspecified),inactive
9,Cc1nnc(-c2cnn(C)c2N)n1CCCn1ccnc1,inactive
10,CC(C)(C)OC(=O)N1CCN(c2ccc(NCc3cccc(-c4ccc(C#N)cc4)n3)cc2)CC1,inactive
11,COc1ccc(-c2nnc3n2N=C(c2ccccc2OC)CS3)cc1OC,inactive
12,Cc1c(P(=S)(c2ccccc2)c2ccccc2)c2ccccc2n1C/C=C/c1ccccc1,inactive
13,Cc1ccc(CNc2ncnc3ccc(-c4sc(C)nc4C)cc23)o1,inactive
14,C[C@@H]1CN(S(=O)(=O)c2ccc3c(c2)OCCO3)CCN1S(=O)(=O)c1c(F)cccc1F,inactive
15,COc1ccc(-c2nc3ccccc3c(=O)n2Cc2ccccc2)cc1COc1ccc(NC(C)=O)cc1,inactive
16,Cc1c(C(=O)O)[nH]c2c1C(=O)CC(c1ccco1)C2 (stereo unspecified),inactive
17,O=C1c2ccccc2C(=O)N1c1cccc(=O)[nH]1,inactive
18,Oc1ccc(CNc2ccccn2)c2cccnc12,inactive
19,Cc1ccccc1S(=O)(=O)N1CCN(S(=O)(=O)c2ccc3c(c2)OCCO3)CC1,inactive
20,CCOC(=O)C1CCN(C(=O)C2(NC(=O)Nc3ccccc3Cl)CCC2)CC1,inactive
21,COc1ccc(NC(=O)c2cccnc2)cc1S(=O)(=O)Nc1ccc(Br)cc1,inactive

row,SMILES,Potency
1,Cc1csc(CNc2ncnc3ccc(-c4ccc5c(c4)OCO5)cc23)c1,inactive
2,O=C1NC(=O)/C(=C/c2cccn2-c2ccc(P(=O)(O)O)cc2)N1,inactive
3,O=C(Nc1ccc2ccccc2c1)Nc1nnc(-c2ccc(O)cc2)s1,inactive
4,Cc1ccc(-c2nnc(NC(=O)Nc3ccc4ccccc4c3)s2)cc1,inactive
5,COc1ccc(Nc2nn3c(=O)c4ccccc4nc3s2)cc1,inactive
6,Cc1cc2c(s1)c1c(C)nn(Cc3ccccc3F)c(=O)c1n2C,inactive
7,Cc1cc2c(s1)c1cnn(Cc3c(F)c(F)c(C(F)(F)F)c(F)c3F)c(=O)c1n2C,inactive
8,Cc1nnc(-c2cnn(C)c2N)n1CCCc1ccncc1,inactive
9,Cc1ccc(Cn2ncc3c4sc(C)cc4n(C)c3c2=O)c(C)c1,inactive
10,Cc1cc(C)nc(NC(=S)N2CCN(c3ccc4nsnc4c3)CC2)c1,50.1 µM (active)
11,Cc1cc(N(C)S(=O)(=O)c2ccc(NC(=O)Cc3ccc(Cl)c(Cl)c3)cc2)no1,inactive
12,Cc1cnc(-c2ccccc2C2CC2)nc1NCc1ccc(-c2cccnc2)cc1,inactive
13,COc1ccc(-c2ccc3ncnc(NCCc4cnc[nH]4)c3c2)cc1OC,inactive
14,Cc1ccc(OCCn2c(CCNC(=O)CCc3ccc(N)cc3)nc3ccccc32)cc1,inactive
15,O=C1CC(c2ccccc2)CC2=C1C1(CCCCC1)N=C(Nc1nc3ccccc3o1)N2 (stereo unspecified),inactive
16,O=C(O)c1ccc(S(=O)(=O)N[C@H](Cc2ccc(O)cc2)C(=O)O)cc1,inactive
17,Cc1c([S+](=O)([O-])N2CCN([S+](=O)([O-])c3c(F)cccc3F)CC2)sc2ccc(Cl)cc12,inactive
18,COc1ccc(-c2ccc(Nc3nc(-c4ccncc4)nc4ccccc34)cc2F)cc1F,inactive
19,O=C(Nc1ccc(F)nc1)Nc1nnc(-c2ccncc2)s1,inactive

# Reference: PubChem BioAssay (NCATS)
